One assay concerns the target Solute carrier family 2, facilitated glucose transporter member 1 (Homo sapiens) (UniProt P11166). Description: ST_JUDE_LEISH: Cytotoxicity at 2uM final concentration against transgenic Leishmania Mexicana promastigotes LmGLUT1 that are glucose transport deficient and complemented with the human glucose transporter GLUT1. Activity is measured by DNA content using SYBR green in vitro. It counts as functional.
Sequence of Solute carrier family 2, facilitated glucose transporter member 1 (Homo sapiens) (P11166 whole entry): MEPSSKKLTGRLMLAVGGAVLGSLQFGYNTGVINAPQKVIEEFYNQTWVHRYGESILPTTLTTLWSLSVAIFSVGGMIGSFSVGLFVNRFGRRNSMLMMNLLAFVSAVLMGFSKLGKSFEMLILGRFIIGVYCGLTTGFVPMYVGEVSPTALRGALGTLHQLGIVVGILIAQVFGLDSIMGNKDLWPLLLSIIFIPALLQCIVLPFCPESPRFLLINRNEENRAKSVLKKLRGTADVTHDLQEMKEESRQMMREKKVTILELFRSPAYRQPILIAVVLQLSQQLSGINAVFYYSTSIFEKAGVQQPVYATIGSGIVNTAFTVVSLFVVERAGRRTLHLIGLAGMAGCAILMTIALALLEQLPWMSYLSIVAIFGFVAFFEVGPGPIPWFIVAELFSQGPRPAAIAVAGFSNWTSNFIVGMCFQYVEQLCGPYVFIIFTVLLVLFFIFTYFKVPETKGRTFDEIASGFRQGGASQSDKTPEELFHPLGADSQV
Consider `Cc1ccc2[nH]c3ccccc3c(=O)c2c1`, for which the inhibition is 0.1%.
In the case of `CCc1nonc1NC(=O)c1oc2c(C)c(C)ccc2c1C`, the inhibition is 7.09%.
Still for that read-out and setting: under `O=C(COc1cccc([N+](=O)[O-])c1)Nc1ccc(-c2nc3ccccc3[nH]2)cc1` stands 1.62%; under `Cc1cccc2nc(-c3ccc(-c4cccc(CN5CCCC(O)C5)c4)s3)[nH]c12` (centres undefined), 3.6%; under `Cc1cc(N[C@@H](C)C(=O)Nc2ccccc2)nc(NCCc2ccc(F)cc2)n1`, 2.77%.
On the same count and under the same terms, next, `CCc1ccc(NC(=O)N(CCCN2CCN(C)CC2)Cc2csc(-c3ccc(CNCc4ccccc4)cc3)n2)cc1`: -1.59%; `CC(C)(C)c1ccc(NC(=O)c2ccc(CN3CCCN(Cc4ccc(F)cc4)CC3)cc2)cc1`: 2.24%; `O=C(N[C@H]1CCN(Cc2ccc(OCCCN3CCCCC3)cc2)C1)c1ccc2ccccc2c1`: 4.56%.
The same measure, in the same setting: under `CC(=O)Nc1ncc(C(=O)Nc2cccc(-c3cccc(-c4nc5ccccc5[nH]4)c3)c2)s1` stands 1.58%; under `COc1cc2nc(SCCCC#N)n(C3CCCCCC3)c(=N)c2cc1OC`, 7.27%; under `O=C(Nc1cccc(C(F)(F)F)c1)NC1CCN(c2ccnc3ccccc23)C1` (centres undefined), 1.65%.
Regarding `CCCN(Cc1ccc(OCC)cc1)Cc1cc(=O)c2cc(Cl)ccc2[nH]1`, the inhibition is 8.02%.
The same measure, in the same setting: under `O=c1cc(NCCCNCc2cc(Cl)cc(Cl)c2OCc2ccccc2)[nH]c2ccccc12` stands 5.54%.
`COc1ccc(NC(=O)/C=C/c2ccccc2Cl)cc1OCCN1CCC(N2CCN(C)CC2)CC1`: the inhibition was 4.65%.
In the case of `CN1CCN(CCNc2c3ccccc3nc3c2ccc2ccccc23)CC1`, the inhibition was 84.6%.
With `CC(C)N(Cc1ccc(-c2ccc(C(F)(F)F)cc2)cc1)C(=O)Cn1c(SCc2cccc(F)c2F)cc(=O)c2cc(CN3CCCCC3)ccc21`, the inhibition came out at 2.18%.
On the same count and under the same terms, under `CS(=O)(=O)c1ccc(CNCc2cccc(-c3cccc(-c4nc5cc(C(F)(F)F)ccc5[nH]4)c3)c2)cc1` stands 5.54%; under `CC(C)c1ccc(CN2CCCCC(NC(=O)c3cc(-c4ccccc4Cl)cs3)C2)cc1` (centres undefined), -0.41%; under `Brc1ccccc1CNc1ccnc(NCCn2ccnc2)n1`, -0.91%.
Regarding `CCN1CCN(Cc2c(O)ccc3c(=O)c(Oc4cc(C)cc(C)c4)c(C(F)(F)F)oc23)CC1`, the inhibition was determined as 75.7%.
In the case of `Cc1cc(-c2ccc(Cl)cc2)c2c(N)c(C(=O)Nc3ccc(F)cc3)sc2n1`, the inhibition turned out to be 0.19%.
For `COC1CCC(C(=O)Nc2ccc(-c3cccc(-c4nc5cc(C(F)(F)F)ccc5[nH]4)c3)cc2)CC1` (centres undefined), the inhibition turned out to be 0.64%.
With `O=C(Nc1cccc(-c2ccc(-c3nc4ccccc4[nH]3)cc2)c1)c1cnn2cccnc12`, the inhibition is -0.77%.
On the same count and under the same terms, next, `Fc1ccc2[nH]c(-c3ccc(-c4ccc(CNCC5CCCO5)cc4)cc3)nc2c1` (centres undefined): 12.4%.

The next assay deals with Hexose transporter 1 (Plasmodium falciparum) (UniProt O97467). Nature of the assay: ST_JUDE_LEISH: Cytotoxicity at 2uM final concentration against transgenic Leishmania Mexicana promastigotes LmPfHT that are glucose transport deficient and complemented with the Plasmodium falciparum hexose transporter. Activity is measured by DNA content using SYBR green in vitro. Type of assay: functional.
For the compound `CCOc1ccc2c(=NN=Cc3ccccc3F)cc(C)[nH]c2c1`, the inhibition is 1.33%.
Consider `C[C@H]1CN(Cc2cccc(-c3cc(CNC(=O)c4cccc(CN5CCN(C/C=C/c6ccccc6)CC5)c4)ccc3F)c2)CCN1`, for which the inhibition was determined as 10.6%.
Turning to `CN1CCC(c2cc3c(cc2Br)CCN3C(=O)Nc2ccc(-c3ccncc3)c(Cl)c2)CC1`, the inhibition stood at 1.09%.
For the compound `CCOC(=O)C(C#N)NC(=O)C=Cc1ccccc1` (centres undefined), the inhibition came out at 6.93%.
Turning to `CC(C)CN1CCCN(Cc2cccc(NC(=O)c3ccc(-c4ccccc4)cc3)c2)CC1`, the inhibition was determined as 0.24%.
On to `CCCN(Cc1nnc(-c2ccco2)o1)C(=O)C1CCN(c2ncc(C(F)(F)F)cc2Cl)CC1`, for which the inhibition stood at 10.2%.
Same read-out and setting: under `N#Cc1ccccc1C(=O)N(Cc1cncn1Cc1cccc(F)c1)CC1CC1` stands 10.2%; under `C=CCc1cc(Br)ccc1OCCCON1C(N)=NC(N)=NC1(C)C`, 27.3%; under `COc1ccc(CN2CCC(CNCCc3ccccc3Cl)CC2)cc1`, 11.1%.
As to `CC(C)(C)c1ccc(-c2nc3c(ccc4nc(N)nc(N)c43)[nH]2)cc1`, the inhibition was -1.54%.
Take `Cc1ccc(C(=O)Nc2ccc(F)c(F)c2F)cc1S(=O)(=O)N1CCCCC1`: the inhibition came out at 3.47%.
Still for that read-out and setting: next, `Cc1nn(CC(C)C)c2sc(C(=O)N3CCN(S(=O)(=O)c4ccc(C#N)cc4)CC3)cc12`: 8.28%.
The same measure, in the same setting: next, `COc1cccc(NC(=O)Cn2c(C)c(C#N)c3ccccc32)c1`: 5%; `CCOc1ccc(Nc2nc(N)c3ccccc3n2)cc1`: 10.3%.
On the same count and under the same terms, under `COCCn1c(SC(C)C(=O)Nc2cc(C(F)(F)F)ccc2Cl)nc2ccccc2c1=O` (centres undefined) stands -0.22%.
With `CN1CCC(C(=O)Nc2ccc(-c3ccc(-c4nc5cc(C(F)(F)F)ccc5[nH]4)s3)cc2)CC1`, the inhibition stood at 0.49%.
As for `Cc1ccc2[nH]c3ccccc3c(=O)c2c1`, the inhibition came to 1.92%.
`CCc1nonc1NC(=O)c1oc2c(C)c(C)ccc2c1C`: the inhibition worked out at 5.3%.
The same measure, in the same setting: next, `O=C(COc1cccc([N+](=O)[O-])c1)Nc1ccc(-c2nc3ccccc3[nH]2)cc1`: 2.12%.
With `Cc1cccc2nc(-c3ccc(-c4cccc(CN5CCCC(O)C5)c4)s3)[nH]c12` (centres undefined), the inhibition was 4.83%.
Turning to `Cc1cc(N[C@@H](C)C(=O)Nc2ccccc2)nc(NCCc2ccc(F)cc2)n1`, the inhibition was 4.77%.
Same read-out and setting: next, `CCc1ccc(NC(=O)N(CCCN2CCN(C)CC2)Cc2csc(-c3ccc(CNCc4ccccc4)cc3)n2)cc1`: -0.93%.
Regarding `CC(C)(C)c1ccc(NC(=O)c2ccc(CN3CCCN(Cc4ccc(F)cc4)CC3)cc2)cc1`, the inhibition was -1.93%.
Still for that read-out and setting: under `O=C(N[C@H]1CCN(Cc2ccc(OCCCN3CCCCC3)cc2)C1)c1ccc2ccccc2c1` stands 6.47%; under `CC(=O)Nc1ncc(C(=O)Nc2cccc(-c3cccc(-c4nc5ccccc5[nH]4)c3)c2)s1`, 1.44%; under `COc1cc2nc(SCCCC#N)n(C3CCCCCC3)c(=N)c2cc1OC`, 5.84%.
On to `O=C(Nc1cccc(C(F)(F)F)c1)NC1CCN(c2ccnc3ccccc23)C1` (centres undefined), for which the inhibition is -0.4%.
Regarding `CCCN(Cc1ccc(OCC)cc1)Cc1cc(=O)c2cc(Cl)ccc2[nH]1`, the inhibition was found to be 8%.
The same measure, in the same setting: under `O=c1cc(NCCCNCc2cc(Cl)cc(Cl)c2OCc2ccccc2)[nH]c2ccccc12` stands 2.83%.
For `COc1ccc(NC(=O)/C=C/c2ccccc2Cl)cc1OCCN1CCC(N2CCN(C)CC2)CC1`, the inhibition is 6.39%.
Still for that read-out and setting: under `CN1CCN(CCNc2c3ccccc3nc3c2ccc2ccccc23)CC1` stands 88%; under `CC(C)N(Cc1ccc(-c2ccc(C(F)(F)F)cc2)cc1)C(=O)Cn1c(SCc2cccc(F)c2F)cc(=O)c2cc(CN3CCCCC3)ccc21`, 1.78%.
In the case of `CS(=O)(=O)c1ccc(CNCc2cccc(-c3cccc(-c4nc5cc(C(F)(F)F)ccc5[nH]4)c3)c2)cc1`, the inhibition was determined as 5.92%.
Take `CC(C)c1ccc(CN2CCCCC(NC(=O)c3cc(-c4ccccc4Cl)cs3)C2)cc1` (centres undefined): the inhibition was -1.98%.
With `Brc1ccccc1CNc1ccnc(NCCn2ccnc2)n1`, the inhibition stood at 0.05%.
Take `CCN1CCN(Cc2c(O)ccc3c(=O)c(Oc4cc(C)cc(C)c4)c(C(F)(F)F)oc23)CC1`: the inhibition amounted to 73.3%.
Still for that read-out and setting: under `Cc1cc(-c2ccc(Cl)cc2)c2c(N)c(C(=O)Nc3ccc(F)cc3)sc2n1` stands -2.52%; under `COC1CCC(C(=O)Nc2ccc(-c3cccc(-c4nc5cc(C(F)(F)F)ccc5[nH]4)c3)cc2)CC1` (centres undefined), -0.27%; under `O=C(Nc1cccc(-c2ccc(-c3nc4ccccc4[nH]3)cc2)c1)c1cnn2cccnc12`, -0.45%.
For `Fc1ccc2[nH]c(-c3ccc(-c4ccc(CNCC5CCCO5)cc4)cc3)nc2c1` (centres undefined), the inhibition was found to be 11.2%.

One may read the inhibition as the change of the read-out against control, counted positive when it falls.

Source of the values: ChEMBL document CHEMBL3433997, “St. Jude Leishmania screening dataset” (2016).
